A short description of assay [1]: NCI Yeast Anticancer Drug Screen. Data for the rad50 strain (AID 155).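 Further: 0% = growth of vehicle-only cultures of the same strain.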 The following applies: S. cerevisiae rad50 strain growth inhibition, active compounds read high. In outline: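 Growth of the mutant yeast was measured after compound exposure and referenced to vehicle-treated cultures.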
Assay [2] can be described thus: NCI Yeast Anticancer Drug Screen. Data for the mec2-1 strain (AID 157). The following applies: S. cerevisiae mec2-1 strain, active compounds read high. Summed up: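 Strain: mec2-1 (DNA repair/cell cycle alteration). Compound exposure, then growth measured; inhibition expressed relative to vehicle.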
A short description of assay [3]: NCI Yeast Anticancer Drug Screen. Data for the sgs1 mgt1 strain (AID 161).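 Further: 0% = growth of cultures given vehicle only.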 The following applies: S. cerevisiae sgs1 mgt1 strain, active compounds read high. In outline:
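Test agents were incubated with a DNA-repair-mutant yeast strain. Growth was then read and compared against vehicle-treated controls.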

Assay [4] can be described thus: NCI Yeast Anticancer Drug Screen. Data for the cln2 rad14 strain (AID 165).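 Further: 0% = growth equal to vehicle treated cultures.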 The following applies: S. cerevisiae cln2 rad14 strain, active compounds read high. Summed up: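 Compounds are applied to the cln2 rad14 yeast strain, and growth is then compared with that of vehicle-treated cultures to give inhibition.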
Assay [5] in a line: NCI Yeast Anticancer Drug Screen. Data for the bub3 strain (AID 167). To be noted: S. cerevisiae bub3 mutant strain, active compounds read high. In outline:
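Whole-cell yeast assay. The mutant strain was incubated with compounds, and growth inhibition was determined by comparison with vehicle-treated cells.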

A short description of assay [6]: NCI Yeast Anticancer Drug Screen. Data for the mlh1 rad18 strain (AID 175). To be noted: S. cerevisiae mlh1 rad18 strain growth inhibition, active compounds read high. Summed up: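 Read-out is yeast growth inhibition, calculated against vehicle-only controls. The compound was applied to a strain engineered with DNA damage repair alterations.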
The mark [7] stands for this setting: at 5.0 µM (retest, dose inferred, filed as 0.5).
The mark [8] stands for this setting: at 50.0 µM (retest, dose inferred, filed as 5.0).

About 79,000 compounds went through this panel and 15% of them were active in at least one assay; those are over-represented in the sample as a whole. Unmarked numbers belong to inactive results. Activity calls are given as the source filed them. No stated cut-off is given here; in the data, active means growth inhibition above about 70%; inactive means the rest.

For `O=C1c2ccc(Cl)cc2C(=O)c2cc(Cl)ccc21`, the growth inhibition in assay [1] (setting [7]) is 7%; in assay [1] (setting [8]), 99% (active); in assay [1] (at 50.0 µM), 91.9% (active); in assay [2] (setting [7]), 11%; in assay [2] (setting [8]) it was 98% (active); in assay [2] (at 50.0 µM), 46.5%. Further, the growth inhibition is 3% in assay [3] (setting [7]); 99% (active) in assay [3] (setting [8]); 65.3% in assay [3] (at 50.0 µM); -12% in assay [4] (setting [7]); 99% (active) in assay [4] (setting [8]); 14.3% in assay [4] (at 50.0 µM). The growth inhibition in assay [5] (setting [7]) is 19%; in assay [5] (setting [8]), 99% (active); in assay [5] (at 50.0 µM), 89.2% (active); in assay [6] (setting [7]), 8%; in assay [6] (setting [8]), 99% (active); in assay [6] (at 50.0 µM), 77% (active).

Consider `CC(=N/NC(=S)NCC(C)C)/C(C)=N\Nc1ccc(Cl)cc1`, for which the growth inhibition in assay [1] (setting [7]) was 2%; in assay [1] (setting [8]), 81% (active); in assay [1] (at 50.0 µM) it was 95% (active); in assay [2] (setting [7]), -1%; in assay [2] (setting [8]), 79% (active); in assay [2] (at 50.0 µM), 73.2% (active). The growth inhibition in assay [3] (setting [7]) was 1%; in assay [3] (setting [8]) it was 91% (active); in assay [3] (at 50.0 µM), 92.4% (active); in assay [4] (setting [7]), -4%; in assay [4] (setting [8]) it was 79% (active); in assay [4] (at 50.0 µM), 72.8% (active). For the same compound, the growth inhibition is -4% in assay [5] (setting [7]); 82% (active) in assay [5] (setting [8]); 93.7% (active) in assay [5] (at 50.0 µM); 0% in assay [6] (setting [7]); 90% (active) in assay [6] (setting [8]); 92% (active) in assay [6] (at 50.0 µM).

`Cc1cccc2c1C(=O)N(CC[P+](c1ccccc1)(c1ccccc1)c1ccccc1)C2=O`: the growth inhibition in assay [1] (setting [7]) is 77% (active); in assay [1] (setting [8]), 85% (active); in assay [1] (at 50.0 µM), 58.1%; in assay [2] (setting [7]) it was 58%; in assay [2] (setting [8]), 87% (active); in assay [2] (at 50.0 µM) it was 70.3% (active). For the same compound, the growth inhibition in assay [3] (setting [7]) was 70% (active); in assay [3] (setting [8]), 93% (active); in assay [3] (at 50.0 µM), 61.9%; in assay [4] (setting [7]), 58%; in assay [4] (setting [8]) it was 91% (active); in assay [4] (at 50.0 µM) it was 35.3%. Also, the growth inhibition in assay [5] (setting [7]) was 80% (active); in assay [5] (setting [8]) it was 95% (active); in assay [5] (at 50.0 µM) it was 70.5% (active); in assay [6] (setting [7]), 64%; in assay [6] (setting [8]) it was 86% (active); in assay [6] (at 50.0 µM), 67.9%.

`CCCCCCCCCCCCCCC(=O)OCC[N+](C)(C)C`: the growth inhibition in assay [1] (setting [7]) was 33%; in assay [1] (setting [8]), 98% (active); in assay [1] (at 50.0 µM) it was 90.2% (active); in assay [2] (setting [7]), 24%; in assay [2] (setting [8]), 98% (active); in assay [2] (at 50.0 µM), 93% (active). In addition, the growth inhibition was 45% in assay [3] (setting [7]); 99% (active) in assay [3] (setting [8]); 92.8% (active) in assay [3] (at 50.0 µM); 33% in assay [4] (setting [7]); 98% (active) in assay [4] (setting [8]); 85.3% (active) in assay [4] (at 50.0 µM). Further, the growth inhibition was 44% in assay [5] (setting [7]); 99% (active) in assay [5] (setting [8]); 91.8% (active) in assay [5] (at 50.0 µM); 27% in assay [6] (setting [7]); 97% (active) in assay [6] (setting [8]); 91.2% (active) in assay [6] (at 50.0 µM).

Consider `CCNc1cc(SC)nc(N)n1`, for which the growth inhibition was 1% in assay [1] (setting [7]); -4% in assay [1] (setting [8]); 1.2% in assay [1] (at 50.0 µM); -1% in assay [2] (setting [7]); 2% in assay [2] (setting [8]); 37.1% in assay [2] (at 50.0 µM). The growth inhibition in assay [3] (setting [7]) was -1%; in assay [3] (setting [8]), -3%; in assay [3] (at 50.0 µM), -7.6%; in assay [4] (setting [7]) it was -8%; in assay [4] (setting [8]), 3%; in assay [4] (at 50.0 µM) it was -3.6%. In addition, the growth inhibition was -2% in assay [5] (setting [7]); -1% in assay [5] (setting [8]); -23.2% in assay [5] (at 50.0 µM); 1% in assay [6] (setting [7]); -4% in assay [6] (setting [8]); -22.4% in assay [6] (at 50.0 µM).

`Cc1cc(O)ccc1SC#N`: the growth inhibition was -11% in assay [1] (setting [7]); 53% in assay [1] (setting [8]); 87.2% (active) in assay [1] (at 50.0 µM); -22% in assay [2] (setting [7]); 32% in assay [2] (setting [8]); 80% (active) in assay [2] (at 50.0 µM). For the same compound, the growth inhibition was -13% in assay [3] (setting [7]); 28% in assay [3] (setting [8]); 79.9% (active) in assay [3] (at 50.0 µM); -3% in assay [4] (setting [7]); 21% in assay [4] (setting [8]); 73.4% (active) in assay [4] (at 50.0 µM). Further, the growth inhibition in assay [5] (setting [7]) is -11%; in assay [5] (setting [8]), 57%; in assay [5] (at 50.0 µM) it was 79.3% (active); in assay [6] (setting [7]), 7%; in assay [6] (setting [8]), 66%; in assay [6] (at 50.0 µM), 83.5% (active).

For `N#CCc1ccccc1-c1cccc2ccccc12`, the growth inhibition in assay [1] (setting [7]) is 0%; in assay [1] (setting [8]), 36%; in assay [1] (at 50.0 µM) it was 35.6%; in assay [2] (setting [7]), 0%; in assay [2] (setting [8]), 44%; in assay [2] (at 50.0 µM) it was 29.4%. Besides, the growth inhibition was -2% in assay [3] (setting [7]); 17% in assay [3] (setting [8]); 54.8% in assay [3] (at 50.0 µM); 3% in assay [4] (setting [7]); 24% in assay [4] (setting [8]); 41.2% in assay [4] (at 50.0 µM). In addition, the growth inhibition in assay [5] (setting [7]) is 3%; in assay [5] (setting [8]) it was 34%; in assay [5] (at 50.0 µM), 40%; in assay [6] (setting [7]), 1%; in assay [6] (setting [8]), 41%; in assay [6] (at 50.0 µM), 71.5% (active).

With `COc1cc(Cc2n[nH]c(=S)n2-c2ccccc2)c(S(N)(=O)=O)cc1OC`, the growth inhibition in assay [1] (setting [7]) is 4%; in assay [1] (setting [8]) it was 4%; in assay [1] (at 50.0 µM), 10.1%; in assay [2] (setting [7]) it was 1%; in assay [2] (setting [8]) it was 4%; in assay [2] (at 50.0 µM) it was 0.85%. Moreover, the growth inhibition in assay [3] (setting [7]) is 9%; in assay [3] (setting [8]), -16%; in assay [3] (at 50.0 µM) it was -2.75%; in assay [4] (setting [7]), 0%; in assay [4] (setting [8]), 4%; in assay [4] (at 50.0 µM), 8.55%. Also, the growth inhibition in assay [5] (setting [7]) was -2%; in assay [5] (setting [8]) it was 3%; in assay [5] (at 50.0 µM), 0.15%; in assay [6] (setting [7]), 0%; in assay [6] (setting [8]), -62%; in assay [6] (at 50.0 µM), 11.4%.

On to `CC(C)(C)c1cc(C(=O)[O-])c([OH2+])c(C(C)(C)C)c1.CC(C)(C)c1cc(C(=O)[O-])c([OH2+])c(C(C)(C)C)c1.[Mn+2]`, for which the growth inhibition in assay [1] (setting [7]) is 22%; in assay [1] (setting [8]), 59%; in assay [1] (at 50.0 µM), 99% (active); in assay [2] (setting [7]), 27%; in assay [2] (setting [8]), 60%; in assay [2] (at 50.0 µM), 98.8% (active). Moreover, the growth inhibition in assay [3] (setting [7]) was 21%; in assay [3] (setting [8]) it was 42%; in assay [3] (at 50.0 µM) it was 98.5% (active); in assay [4] (setting [7]), 42%; in assay [4] (setting [8]), 78% (active); in assay [4] (at 50.0 µM), 97% (active). In addition, the growth inhibition in assay [5] (setting [7]) was 21%; in assay [5] (setting [8]) it was 49%; in assay [5] (at 50.0 µM), 97% (active); in assay [6] (setting [7]) it was 28%; in assay [6] (setting [8]) it was 71% (active); in assay [6] (at 50.0 µM) it was 98.2% (active).

For `CCOC(=O)OC(=S)N(C1CCCCC1)C1CCCCC1`, the growth inhibition in assay [1] (setting [7]) is 4%; in assay [1] (setting [8]), 58%; in assay [1] (at 50.0 µM), 50.5%; in assay [2] (setting [7]), 0%; in assay [2] (setting [8]), 90% (active); in assay [2] (at 50.0 µM), 16.6%. Also, the growth inhibition in assay [3] (setting [7]) was 5%; in assay [3] (setting [8]), 76% (active); in assay [3] (at 50.0 µM), 50.8%; in assay [4] (setting [7]) it was 5%; in assay [4] (setting [8]) it was 58%; in assay [4] (at 50.0 µM), 41.4%. Also, the growth inhibition in assay [5] (setting [7]) was -1%; in assay [5] (setting [8]) it was 77% (active); in assay [5] (at 50.0 µM), 61.9%; in assay [6] (setting [7]), 1%; in assay [6] (setting [8]), 85% (active); in assay [6] (at 50.0 µM), 60.8%.

The values are drawn from PubChem BioAssay (NCI).
